# Assay: enhancers of NK cell killing of ovarian tumor cells, primary screen, imaging, OVCAR3, primary NK cells, calcein-AM imaging (AID 1508625);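 further: compound given to NK cells 16 h before adding targets at 1.5 to 1 ratio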
# Conditions: OVCAR3 lysis by primary NK cells, at 5 µM; z-score: measured here: robust Z-score, single-point normalisation
Compound,"corrected activity, negative = more killing",z-score
CCOC(=O)C1=C(N)OC2=C(C(=O)CC(C)(C)C2)C1c1ccccc1[N+](=O)[O-] (stereo not drawn),-1.89%,-0.587
O=C1OC(c2ccccc2Cl)=NC1=Cc1cccs1,-0.515%,-0.219
CCc1ccc(-n2c(CCC(=O)O)ccc2-c2ccc(F)cc2)cc1,-1.11%,-0.331
Cc1c(C(=O)NCc2cccs2)oc2ccc(S(=O)(=O)N3CCC(C)CC3)cc12,-7.39%,-1.84
C=CCn1c(=S)[nH]c2cc(C(=O)Nc3cccc(C(F)(F)F)c3)ccc2c1=O,-6.01%,-1.91
Cc1c(C(=O)NCCc2ccccc2)oc2ccc(S(=O)(=O)N3CCCC3)cc12,-4.9%,-1.22
Cc1ccc(OCCCCNC2CCCCC2)c(C)c1,4.21%,2.34
O=C1c2ccccc2C(=O)N1C1C(=O)N(c2cccc(C(F)(F)F)c2)C1c1ccc(F)cc1 (stereo not drawn),-1.28%,-0.397
CC(=NNC(=S)Nc1cccc(C)c1)c1cccc(N)c1,-5.28%,-2.08
CCOc1cc(C2Nc3ccccc3NC3=C2C(=O)CC(C)(C)C3)ccc1OC(C)=O (stereo not drawn),0.693%,0.309
Cc1cc(Nc2ncnc3sc4c(c23)CCCC4)ccc1Br,-1.91%,-1.03
Cc1sc2ncn(CC(=O)Nc3ccc(Oc4ccccc4)cc3)c(=O)c2c1S(=O)(=O)N1CCN(C)CC1,-6.04%,-1.5
CCOc1ccccc1C(=O)N1CCN(c2ccccc2OCC)CC1,-2.5%,-1.03
O=C(Nc1cccc(Br)c1)c1ccc2snnc2c1,-3.91%,-1.17
Cc1ccc([N+](=O)[O-])cc1NS(=O)(=O)c1ccc(Cl)cc1,4.17%,1.33
Cc1ccc(NC(=O)Cc2[nH]c3ccccc3c2Sc2ccccc2)cc1,-1.55%,-0.584
COC(=O)c1[nH]c(=O)c2ccccc2c1O,-4.14%,-1.63
Cc1nn(C(=O)c2cccnc2)c(C)c1Sc1ccc(Cl)cc1,-1.68%,-0.87
Nc1cc(OC(=O)c2ccccc2Br)nn1S(=O)(=O)c1ccccc1,-1.18%,-0.375
Cc1c(C(=O)O)oc2ccc(S(=O)(=O)N3CCOCC3)cc12,-2.57%,-0.692

Compound,"corrected activity, negative = more killing",z-score
Cc1ccc(NC(=O)CSc2ccc(Nc3ccc(C)cc3)nn2)cc1,-2.33%,-0.695
CCCc1c(C)c2cc3c(C)coc3cc2oc1=O,-6.81%,-2.03
O=C(CSCc1ccccc1Cl)NCCc1ccc(Cl)cc1,-1.86%,-0.502
O=C(c1nn2c(C(F)(F)F)cc(-c3ccco3)nc2c1Br)N1CCCCC1,-4.92%,-1.85
Cc1cc(C)c2oc(-c3ccc(C)c(N=Cc4cccc([N+](=O)[O-])c4O)c3)nc2c1,-14.1%,-2.97
O=c1[nH]c2ccc(N=Cc3ccc(-c4ccc([N+](=O)[O-])cc4)o3)cc2[nH]1,-0.571%,-0.17
O=C(c1cccc(F)c1)N1CCN=C1SCc1ccc(Br)cc1,-4.87%,-1.2
CSC1CCCCC1(O)CSc1nc2ccccc2o1 (stereo not drawn),-4.44%,-1.67
O=C(NN=Cc1ccncc1)c1n[nH]c2c1CCC2,-1.79%,-0.783
O=C(c1cccc(F)c1)N1CCCN(C(=O)c2cccc(F)c2)CC1,-4.12%,-1.69
CC(=O)Nc1ncc(Br)cc1[N+](=O)[O-],-1.26%,-0.391
Cc1ccc(C(=O)Nc2ccc(NC(=O)c3ccc(C(C)(C)C)cc3)cc2)cc1[N+](=O)[O-],-2.5%,-0.888
COc1ccc(-n2c(=S)[nH]c3cc(C(=O)O)ccc3c2=O)c(OC)c1,-4.6%,-1.46
Cc1ccccc1-c1n[nH]c(=S)o1,-4.65%,-1.65
CC(C)NCCCCOc1ccccc1-c1ccccc1,1.68%,0.626
CCOc1ccc(S(=O)(=O)Nc2ccc(Cl)cc2)c2cccnc12,-3.11%,-0.989
Cc1onc(-c2ccccc2)c1C(=O)Nc1cccc2c1C(=O)c1ccccc1C2=O,-2.48%,-1.02
COc1ccc(S(=O)(=O)N2CCN(C(=O)COc3ccc4ccccc4c3)CC2)cc1,-2.15%,-0.961
CCOc1ccc2cc(C3=NN(C(=O)CCC(=O)O)C(c4ccc(Br)cc4)C3)c(Cl)nc2c1 (stereo not drawn),-2.89%,-1.55

# Source: PubChem BioAssay AID1508625 (Wald Lab, School of Medicine, Case Western Reserve …, 2021)
